Most compounds without a hit are left out; they make up all but 2.4% or so of the library.
D2 ag-1 – activates the human D2 dopamine receptor; activation, % at 2 µM; AID 485358; HEK293 T-REx D2 cells, calcium flux agonist mode; P14416; 340,000 tested, 0.53% active;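 active = activation over 3 SD above normal in the single-dose calcium agonist read, cut at about 30% in these data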
Target sequence (P14416 whole entry, looked up): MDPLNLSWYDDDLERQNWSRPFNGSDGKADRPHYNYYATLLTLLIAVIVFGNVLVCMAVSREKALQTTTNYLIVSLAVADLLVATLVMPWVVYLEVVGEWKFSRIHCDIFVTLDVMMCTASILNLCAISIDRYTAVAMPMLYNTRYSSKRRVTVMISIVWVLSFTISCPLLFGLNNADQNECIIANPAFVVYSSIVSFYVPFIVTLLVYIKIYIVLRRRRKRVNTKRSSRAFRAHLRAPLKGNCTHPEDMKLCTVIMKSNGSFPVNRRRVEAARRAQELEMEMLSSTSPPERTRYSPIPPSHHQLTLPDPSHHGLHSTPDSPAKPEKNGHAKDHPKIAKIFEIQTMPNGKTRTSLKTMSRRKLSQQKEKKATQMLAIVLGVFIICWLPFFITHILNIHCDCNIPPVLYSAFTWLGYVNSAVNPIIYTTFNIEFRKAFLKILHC
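Tetracycline-induced HEK293 T-REx cells with force-coupled D2 receptor, plated overnight at 30 C, loaded with no-wash calcium dye. After a 10 s baseline, compound was pin-added and calcium flux read kinetically for 180 s; calcium rises flagged agonists.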
D2 ag-2 – agonists of human D2 dopamine receptor (beta-arrestin) | 360,000 tested, 0.084% active | AID 624465 | activation, % (no concentration beside the values) | DiscoveRx PathHunter D2 beta-arrestin, luminescence, 90 min; 100% = 57 uM dopamine signal; in the data active = activation above about 40%; inconclusive = between about 15% and that limit
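DiscoveRx PathHunter D2 beta-arrestin cells (2,100/well) attached overnight, then compound-stimulated 90 min at 37 C in HBSS/10 mM HEPES/0.1% Tween-20 buffer; beta-galactosidase complementation read by luminescence after 1 h at ambient temperature. Dopamine 57 uM final (EC100) as control.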
D2 PAM-1 – potentiates the human D2 dopamine receptor allosterically. DiscoveRx D2 beta-arrestin cells, luminescence, 90 min; 100% = 57 uM dopamine signal. potentiation, % (concentration not given with the values). 360,000 tested, 0.23% active; in the data active = potentiation above about 50%; inconclusive = mostly about 30% to 49%
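D2 cells co-treated with compound plus 50 nM dopamine (EC20) for 90 min at 37 deg C to detect potentiation. Beta-arrestin recruitment was read as enzyme-fragment luminescence after 1 h at ambient temperature. Full response was set by 57 uM dopamine.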
D2 antag – D2 dopamine receptor (human) antagonism | inhibition, % at 10 µM | 340,000 tested, 2% active | AID 485344 | P14416 | HEK293 TREx D2 cells, calcium flux, dopamine EC80; in the data active = inhibition above about 30%; inactive = below that, where a call was filed
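Compounds are added to dye-loaded, induced HEK293 T-REx cells coupled to calcium release via D2; after a 3 min kinetic read an EC80 dopamine stimulus is given and fluorescence is recorded for 3 more min.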
D2 PAM-2 – positive allosteric modulators of human D2 dopamine receptor; P14416; HEK293 T-REx D2, calcium flux, EC20 dopamine potentiation; potentiation, % at 10 µM; 340,000 tested, 0.34% active;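 active = potentiation over 3 SD above the plate norm, cut at about 30% in these data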
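Tetracycline-induced Hek293 Trex D2 cells, force-coupled to calcium, loaded with no-wash calcium dye. Compound added with 180 s kinetic read for agonism, then EC20 dopamine and a further 180 s read for potentiation.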
Hits are given with their value; – = inactive; ? = inconclusive; · = not tested or not shown; ! = repeats disagree.

SMILES | D2 ag-1 | D2 ag-2 | D2 PAM-1 | D2 antag | D2 PAM-2
COc1ccc(CCNC(=O)C2Cc3ccccc3C(=O)O2)cc1 (configuration not stated) | – | – | – | – | –
COC(=O)c1c(CSc2ccc(Cl)cc2)noc1C(=O)NCc1ccco1 | – | – | – | 38 | –
CCN(CCCNC(=O)c1cc(Nc2ccc(OC)cc2OC)nc2ccccc12)c1cccc(C)c1 | – | · | · | · | –
CC1=C(C(=O)Nc2cccnc2)C(c2cccc(O)c2)n2nc(SCc3ccccc3)nc2N1 (configuration not stated) | – | · | · | · | –
c1ccc(CN2CCN(CCOCCOc3cccc4ccccc34)CC2)cc1 | – | – | – | – | –
CCOC(=O)c1c(N)n(-c2ccc(CC)cc2)c2nc3ccccc3nc12 | – | · | · | · | –
O=C(NN1C(=O)/C(=C/c2cc([N+](=O)[O-])ccc2O)SC1=S)c1ccccc1O | – | · | · | – | –
CC(C)CCNC(=O)Cc1ccccc1[N+](=O)[O-] | – | – | – | – | 33
Cc1nc2sccn2c(=O)c1CCN1CCC(=C(c2ccc(F)cc2)c2ccc(F)cc2)CC1 | – | – | – | 78 | –
COc1ccc(-n2nc([N+](=O)[O-])c(=NCc3cccnc3)n2O)cc1 | – | ? | ? | – | –
Cc1ccc(C(c2cc(Cl)c3cccnc3c2O)N2CCN(C)CC2)cc1 (configuration not stated) | – | – | – | 39 | –
Cc1[nH]c(=O)[nH]c(=O)c1S(=O)(=O)N1CCCC(C(=O)NCCc2ccc(Cl)cc2)C1 (configuration not stated) | – | – | – | 65 | –
COc1ccccc1C(=O)Nc1nc(-c2ccc(S(=O)(=O)N3CCOCC3)cc2)cs1 | – | – | 56 | – | –
CCOc1cc(C=O)ccc1OCCSc1ccc(C)cc1 | – | – | – | 40 | –
CCC(=O)Nc1cccc(NC(=O)c2ccc(C)cc2Cl)c1 | – | – | – | 35 | –
Brc1ccccc1OCCCN1CCOCC1 | – | – | – | – | –
Cc1ccc(-n2nc(C(=O)N3CCN(c4ccccc4F)CC3)c(=O)n(C)c2=O)cc1 | · | · | · | · | –
O=C(Cc1cccs1)NCc1ccncc1 | – | – | – | 58.0 | –
O=C(CSCC(=O)Nc1cccc2ccccc12)Nc1cccc2ccccc12 | · | – | – | · | ·
Cn1cccc1CNC(=O)Nc1ccc(Cl)cc1 | – | – | – | 30.6 | –
CN1CCN(CCCN2c3ccccc3Sc3ccc(Cl)cc32)CC1 | · | · | · | 72 | ·
O=c1c2cc(N3CCOCC3)ccc2[nH]c(=S)n1CCN1CCCC1 | – | – | – | – | –
O=C(Nc1ccc(CN2CCOCC2)cc1)c1ccc(-c2cccc([N+](=O)[O-])c2)o1 | – | – | – | – | –
COCC(=O)Nc1ccc(OC)c(Cl)c1 | – | – | – | 36.6 | –
O=C(O)Cc1ccc(-n2cccc2)cc1 | – | – | – | 37 | –
SMILES | D2 ag-1 | D2 ag-2 | D2 PAM-1 | D2 antag | D2 PAM-2
C=CCOc1ccc(Cl)cc1-c1noc(-c2csc([C@H]3C[C@H](O)[C@@H](CO)O3)n2)n1 | · | – | – | · | ·
COc1cccc(C2CC(=O)Nc3c2c(=O)n(C)c2ncnn32)c1OC (configuration not stated) | – | · | · | · | –
Cc1ccc(NC(=O)COc2coc(CN3CCN(c4ccccc4)CC3)cc2=O)cc1 | – | – | – | – | –
N#CC1(NC(=O)COC(=O)c2ncc(Cl)c(Cl)c2Cl)CCCCC1 | – | – | – | – | –
COc1ccc(-n2nc([N+](=O)[O-])c(=NCCc3ccc(Cl)cc3)n2O)cc1 | – | – | 87.3 | – | –
Cc1ccc(C(=O)Nc2ccccn2)cc1S(=O)(=O)N1CCOCC1 | – | – | – | 34.9 | –
COCCn1c(=S)[nH]c2cc(C(=O)NCCCN3CCOCC3)ccc2c1=O | – | – | – | – | –
CCCCCCn1c(=O)n2n(c1=O)[C@@H]1CN(S(=O)(=O)c3ccc(C)cc3)C[C@]1(O)[C@@H](OC(=O)NCC1CCCCC1)C2 | · | – | – | · | ·
CC(=O)Nc1ccc(SCCN2CC[C@@H](O)CCC2=O)cc1 | – | – | – | – | –
CCCOc1ccc(N2C(=O)CC(NNC(=O)c3ccc(COc4ccccc4)o3)C2=O)cc1 (configuration not stated) | – | – | – | – | –
Cc1noc(C)c1CSc1nc2[nH]ncc2c(=O)n1-c1ccccc1 | – | – | – | – | 32
O=C(CN1CCN(c2ccccn2)CC1)Nc1ccccc1 | – | – | – | 31 | –

From PubChem
